The test addresses furin, P09958. Description: furin cleavage Z-score vs untreated control; higher = more cleavage, active = 3.5 or more, inactive = 1 or less, 8 variable residues between constant flanks. In a few lines: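 Furin cleavage was scored on 8-mer peptides joined to a cDNA oligonucleotide and bound to magnetic beads at the N-terminus. Digestion with purified furin (1:10 enzyme:substrate, 0.01 ml, 50 mM HEPES pH 7.5, CaCl2, NaCl) lasted 7.5, 15 or 30 min. Freed DNA was tagged with adapters by PCR, sequenced and counted; the cleavage Z-score is the lowess-adjusted log count versus furin-free reactions, scaled by median absolute deviation.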

The list shows a part of the results. No count for the full screen is at hand.

Chain of furin, P09958 (P09958 whole entry): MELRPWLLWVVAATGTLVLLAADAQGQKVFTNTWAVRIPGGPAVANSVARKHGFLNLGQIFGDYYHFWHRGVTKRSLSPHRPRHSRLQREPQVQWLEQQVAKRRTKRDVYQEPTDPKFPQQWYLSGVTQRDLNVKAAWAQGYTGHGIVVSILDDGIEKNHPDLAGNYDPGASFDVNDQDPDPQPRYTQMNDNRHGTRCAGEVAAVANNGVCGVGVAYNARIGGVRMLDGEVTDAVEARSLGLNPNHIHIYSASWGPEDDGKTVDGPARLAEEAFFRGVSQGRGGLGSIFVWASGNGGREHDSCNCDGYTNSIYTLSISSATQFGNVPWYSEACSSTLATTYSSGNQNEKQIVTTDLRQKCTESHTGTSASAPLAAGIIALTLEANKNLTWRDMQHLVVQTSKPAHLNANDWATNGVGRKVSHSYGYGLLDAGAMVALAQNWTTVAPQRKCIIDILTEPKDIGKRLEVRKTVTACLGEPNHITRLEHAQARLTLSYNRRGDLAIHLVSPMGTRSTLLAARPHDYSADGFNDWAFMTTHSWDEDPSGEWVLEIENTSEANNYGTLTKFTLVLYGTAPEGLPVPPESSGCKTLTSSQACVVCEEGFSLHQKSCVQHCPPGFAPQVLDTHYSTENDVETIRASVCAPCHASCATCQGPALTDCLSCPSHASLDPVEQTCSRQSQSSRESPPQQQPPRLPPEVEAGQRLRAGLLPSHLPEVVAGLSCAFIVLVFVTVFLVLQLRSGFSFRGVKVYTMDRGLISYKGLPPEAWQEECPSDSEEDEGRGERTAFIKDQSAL

B1: HC1713 (peptide)
chain: CAMERCSQHLAGNASASA
Regarding B1, the “furin cleavage Z-score” value (7.5 min) was 1.58, the “furin cleavage Z-score” value (15 min) is 0.689 (inactive) and the “furin cleavage Z-score” value (30 min) was found to be 1.89.

B2: FS-692 (peptide)
chain: CAMLSRFGRFAGNASASA
Regarding B2, the “furin cleavage Z-score” value was -0.109 (inactive) (7.5 min), 0.852 (inactive) (15 min) and 3.08 (30 min).

B3: FS-490 (peptide)
chain: CARLSRFPRFAGNASASA
Consider B3, for which the “furin cleavage Z-score” value was 8.21 (active) (7.5 min), 11.2 (active) (15 min) and 11.1 (active) (30 min).

B4: FS-1749 (peptide)
chain: CARLSRPDSGAGNASASA
For B4, the “furin cleavage Z-score” value is, setting by setting: (7.5 min) -0.794 (inactive); (15 min) -0.615 (inactive); (30 min) -0.815 (inactive).

B5: FS-255 (peptide)
chain: CAIPSRRPRFAGNASASA
Turning to B5, the “furin cleavage Z-score” value reads like this: (7.5 min) 5.86 (active); (15 min) 8 (active); (30 min) 9.09 (active).

B6: HC1386 (peptide)
chain: CALRHHNLVYAGNASASA
Take B6: the “furin cleavage Z-score” value by setting is: (7.5 min) 1.49; (15 min) 0.243 (inactive); (30 min) 1.05.

B7: HC697 (peptide)
chain: CACINGVCWTAGNASASA
Consider B7, for which the “furin cleavage Z-score” value reads like this: (7.5 min) -0.68 (inactive); (15 min) -1.02 (inactive); (30 min) -2.54 (inactive).

B8: HC374 (peptide)
chain: CALNCNDSLNAGNASASA
For B8, the “furin cleavage Z-score” value is -1.18 (inactive) (7.5 min), -0.292 (inactive) (15 min) and -1.02 (inactive) (30 min).

B9: HC1351 (peptide)
chain: CADAESYSSMAGNASASA
With B9, the “furin cleavage Z-score” value (7.5 min) worked out at 1.28, the “furin cleavage Z-score” value (15 min) is 0.832 (inactive) and the “furin cleavage Z-score” value (30 min) was -0.308 (inactive).

B10: FS-2855 (peptide)
chain: CAVLRRDVITAGNASASA
Take B10: the “furin cleavage Z-score” value runs as follows: (7.5 min) 0.181 (inactive); (15 min) -1.21 (inactive); (30 min) 0.595 (inactive).

B11: HC2270 (peptide)
chain: CAVLEVVTSTAGNASASA
On to B11, for which the “furin cleavage Z-score” value (7.5 min) is 0.137 (inactive), the “furin cleavage Z-score” value (15 min) is -0.489 (inactive) and the “furin cleavage Z-score” value (30 min) was -0.471 (inactive).

B12: FS-1661 (peptide)
chain: CAVLHRNKRTAGNASASA
As for B12, the “furin cleavage Z-score” value is 9.47 (active) (7.5 min), 9.94 (active) (15 min) and 9.22 (active) (30 min).

B13: FS-1102 (peptide)
chain: CAVLGRKKRTAGNASASA
As for B13, the “furin cleavage Z-score” value reads like this: (7.5 min) 8.65 (active); (15 min) 9.15 (active); (30 min) 8.6 (active).

B14: FS-380 (peptide)
chain: CASPGRHKRTAGNASASA
For B14, the “furin cleavage Z-score” value is, setting by setting: (7.5 min) 8.84 (active); (15 min) 8.17 (active); (30 min) 6.66 (active).

B15: FS-510 (peptide)
chain: CATPGDPKRTAGNASASA
Consider B15, for which the “furin cleavage Z-score” value is -0.0828 (inactive) (7.5 min), 0.23 (inactive) (15 min) and -0.487 (inactive) (30 min).

B16: FS-93 (peptide)
chain: CASPGRSARPAGNASASA
For the sequence B16, the “furin cleavage Z-score” value was -1.18 (inactive) (7.5 min), -1.19 (inactive) (15 min) and -1.31 (inactive) (30 min).

B17: FS-172 (peptide)
chain: CAISLRFKRTAGNASASA
For B17, the “furin cleavage Z-score” value is, setting by setting: (7.5 min) 7.22 (active); (15 min) 6.1 (active); (30 min) 6.83 (active).

B18: HC1307 (peptide)
chain: CAYNPPLVETAGNASASA
Turning to B18, the “furin cleavage Z-score” value reads like this: (7.5 min) -1.06 (inactive); (15 min) -1.13 (inactive); (30 min) -1.23 (inactive).

B19: HC2290 (peptide)
chain: CADVEVVTSTAGNASASA
In the case of B19, the “furin cleavage Z-score” value (7.5 min) was found to be 1.98, the “furin cleavage Z-score” value (15 min) is 0.479 (inactive) and the “furin cleavage Z-score” value (30 min) is 0.627 (inactive).

B20: HC1648 (peptide)
chain: CAYSGGDIYHAGNASASA
For the sequence B20, the “furin cleavage Z-score” value by setting is: (7.5 min) -0.433 (inactive); (15 min) -0.656 (inactive); (30 min) -0.39 (inactive).

B21: HC1173 (peptide)
chain: CAMHTRCHCGAGNASASA
As to B21, the “furin cleavage Z-score” value (7.5 min) is -0.571 (inactive), the “furin cleavage Z-score” value (15 min) is -2.41 (inactive) and the “furin cleavage Z-score” value (30 min) is -1.42 (inactive).

B22: HC704 (peptide)
chain: CATRTIASPKAGNASASA
For the sequence B22, the “furin cleavage Z-score” value is 1.03 (7.5 min), 0.625 (inactive) (15 min) and -0.793 (inactive) (30 min).

B23: HC1170 (peptide)
chain: CAWRVDGIMHAGNASASA
As to B23, the “furin cleavage Z-score” value is 1.37 (7.5 min), 0.67 (inactive) (15 min) and 0.743 (inactive) (30 min).

B24: FS-252 (peptide)
chain: CAILSRAKRPAGNASASA
For B24, the “furin cleavage Z-score” value reads like this: (7.5 min) 0.222 (inactive); (15 min) -1.38 (inactive); (30 min) 0.306 (inactive).

B25: HC1323 (peptide)
chain: CAPPPRKKRTAGNASASA
In the case of B25, the “furin cleavage Z-score” value runs as follows: (7.5 min) 12.7 (active); (15 min) 14.5 (active); (30 min) 10.1 (active).

B26: FS-991 (peptide)
chain: CAELLRKKRTAGNASASA
Turning to B26, the “furin cleavage Z-score” value (7.5 min) was 5.51 (active), the “furin cleavage Z-score” value (15 min) is 6.85 (active) and the “furin cleavage Z-score” value (30 min) is 6.38 (active).

B27: HC1319 (peptide)
chain: CAPPPKSPPVAGNASASA
Take B27: the “furin cleavage Z-score” value reads like this: (7.5 min) -0.03 (inactive); (15 min) -0.325 (inactive); (30 min) 0.671 (inactive).

B28: FS-669 (peptide)
chain: CAIRSGKKRTAGNASASA
For the sequence B28, the “furin cleavage Z-score” value (7.5 min) is -1.71 (inactive), the “furin cleavage Z-score” value (15 min) is -0.504 (inactive) and the “furin cleavage Z-score” value (30 min) is -0.845 (inactive).

B29: FS-479 (peptide)
chain: CAQLLRKKRPAGNASASA
Take B29: the “furin cleavage Z-score” value is 2.18 (7.5 min), 1.54 (15 min) and 4.39 (active) (30 min).

B30: FS-1627 (peptide)
chain: CAELGDDGRTAGNASASA
Regarding B30, the “furin cleavage Z-score” value is, setting by setting: (7.5 min) -0.885 (inactive); (15 min) -0.821 (inactive); (30 min) -0.581 (inactive).

B31: HC693 (peptide)
chain: CAAAQTFLATAGNASASA
Turning to B31, the “furin cleavage Z-score” value (7.5 min) was -1.34 (inactive), the “furin cleavage Z-score” value (15 min) was -1.47 (inactive) and the “furin cleavage Z-score” value (30 min) was -1.85 (inactive).

B32: HC2480 (peptide)
chain: CACTPCSAHLAGNASASA
On to B32, for which the “furin cleavage Z-score” value by setting is: (7.5 min) 2.02; (15 min) 1.15; (30 min) 0.414 (inactive).

B33: HC469 (peptide)
chain: CAHYPCTINYAGNASASA
Take B33: the “furin cleavage Z-score” value is -0.918 (inactive) (7.5 min), -0.579 (inactive) (15 min) and 0.122 (inactive) (30 min).

B34: HC1736 (peptide)
chain: CAMEECSGHLAGNASASA
Regarding B34, the “furin cleavage Z-score” value is -0.517 (inactive) (7.5 min), -0.79 (inactive) (15 min) and 1.12 (30 min).

B35: HC2008 (peptide)
chain: CAVWCCSMSYAGNASASA
For B35, the “furin cleavage Z-score” value by setting is: (7.5 min) 1.84; (15 min) -0.334 (inactive); (30 min) 1.13.

B36: FS-1623 (peptide)
chain: CACLRRRRRQAGNASASA
As for B36, the “furin cleavage Z-score” value (7.5 min) was 8.28 (active), the “furin cleavage Z-score” value (15 min) was 7.74 (active) and the “furin cleavage Z-score” value (30 min) is 5.47 (active).

B37: FS-1860 (peptide)
chain: CARLRKCVEQAGNASASA
In the case of B37, the “furin cleavage Z-score” value (7.5 min) was -0.549 (inactive), the “furin cleavage Z-score” value (15 min) is 0.53 (inactive) and the “furin cleavage Z-score” value (30 min) came to 1.14.

B38: FS-181 (peptide)
chain: CANMWRCPRQAGNASASA
With B38, the “furin cleavage Z-score” value is 1.61 (7.5 min), -1.4 (inactive) (15 min) and -1.2 (inactive) (30 min).

B39: FS-801 (peptide)
chain: CAIFRRRPRQAGNASASA
On to B39, for which the “furin cleavage Z-score” value runs as follows: (7.5 min) 5.14 (active); (15 min) 4.22 (active); (30 min) 2.76.

B40: FS-1012 (peptide)
chain: CAIGGRFDRQAGNASASA
In the case of B40, the “furin cleavage Z-score” value runs as follows: (7.5 min) -1.34 (inactive); (15 min) 2.43; (30 min) 1.03.

B41: FS-1415 (peptide)
chain: CASPQRRRRQAGNASASA
B41: the “furin cleavage Z-score” value by setting is: (7.5 min) 7.36 (active); (15 min) 8.25 (active); (30 min) 6.4 (active).

B42: FS-787 (peptide)
chain: CAGREERRRQAGNASASA
With B42, the “furin cleavage Z-score” value by setting is: (7.5 min) -0.438 (inactive); (15 min) -0.529 (inactive); (30 min) 0.464 (inactive).

B43: FS-234 (peptide)
chain: CAEQRRRRRQAGNASASA
Consider B43, for which the “furin cleavage Z-score” value is, setting by setting: (7.5 min) 8.68 (active); (15 min) 6.63 (active); (30 min) 6.29 (active).

Values taken from the supplement of paper PMC3545927.
